Outcome and AC50 data for 8 compounds are collected here from PubChem BioAssay (EPA / NIEHS).

Molecules are shown by their SMILES. Records with an inconclusive call do not appear. The source made the active and inactive calls. The calls were made as follows, unless noted: active = hit-call score of the fitted dose curve at least 0.9, where 1 is the maximum; inactive = score below 0.9.

The target in assay [1] is Estrogen receptor beta (Homo sapiens) (UniProt Q92731). Briefly: OT_ER_ERbERb_1440: Odyssey Thera (OT) 24-hour HEK293T Protein-Complementation Assay for Estrogen Receptor-beta/-beta Homodimer (AID 2283380; active = hit-call score of the fitted dose curve at least 0.9, where 1 is the maximum;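 also: scored as signal increase over DMSO baseline for both agonists and antagonists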). Put shortly:
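HEK293T cells stably expressing ER beta LBD (aa 310-547) homodimer fragment-complementation reporter, dosed 24 h. Cells formaldehyde-fixed, Draq5-stained; gain in nuclear (agonist) or nuclear plus cytoplasmic (antagonist) fluorescence versus DMSO read by laser scanning cytometry.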

The target of assay [2] is Estrogen receptor (Homo sapiens) (UniProt P03372). Briefly: OT_ERa_GFPERaERE_0480: Odyssey Thera (OT) 8-hour HeLa Transcription Induction Assay for Estrogen Receptor (AID 2283381). Put shortly:
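Human cervical HeLa cells were treated for 8 hours, after which ERE-driven GFP induction was measured by fluorescence microscopy; increases over DMSO baseline defined activity.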

Assay [3] has the same target. Kind of assay: OT_ERa_GFPERaERE_0120: Odyssey Thera (OT) 2-hour HeLa Transcription Induction Assay for Estrogen Receptor (AID 2283382; active = hit-call score of the fitted dose curve at least 0.9, where 1 is the maximum). Put shortly:
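Cells (human cervical HeLa) receive compound, incubate 2 hours, then are imaged for fluorescent reporter induction. Images are quantified by high content analysis, and activity is fitted as gain of signal against DMSO.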

In assay [4] the target is Retinoic acid receptor RXR-alpha (Homo sapiens) (UniProt P19793). Kind of assay: OT_NURR1_NURR1RXRa_0480: Odyssey Thera (OT) 8-hour HEK293T Protein Complementation Assay for Nurr1/retinoid X receptor (RXR) (AID 2283385; active = hit-call score of the fitted dose curve at least 0.9, where 1 is the maximum). An outline of the steps: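 Interaction of bait and prey reconstitutes a functional reporter, whose fluorescence was measured in HEK293T cells dosed with compound for 8 hours. Signal gain relative to DMSO defined the single endpoint.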
Retinoic acid receptor RXR-alpha (Homo sapiens), sequence (P19793 whole entry, looked up): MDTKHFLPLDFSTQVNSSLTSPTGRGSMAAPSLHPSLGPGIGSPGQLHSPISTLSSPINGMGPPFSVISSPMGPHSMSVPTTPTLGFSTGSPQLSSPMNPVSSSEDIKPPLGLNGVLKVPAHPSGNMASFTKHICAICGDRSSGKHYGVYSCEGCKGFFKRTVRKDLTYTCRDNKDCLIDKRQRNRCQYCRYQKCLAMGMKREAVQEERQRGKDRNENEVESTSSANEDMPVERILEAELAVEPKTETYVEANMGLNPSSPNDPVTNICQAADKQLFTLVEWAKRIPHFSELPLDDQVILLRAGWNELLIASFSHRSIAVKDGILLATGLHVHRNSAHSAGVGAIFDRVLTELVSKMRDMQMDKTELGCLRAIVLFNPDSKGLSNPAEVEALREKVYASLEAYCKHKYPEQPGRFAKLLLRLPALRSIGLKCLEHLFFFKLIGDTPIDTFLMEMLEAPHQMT

Assay [5] has the same target. Briefly: OT_NURR1_NURR1RXRa_1440: Odyssey Thera (OT) 24-hour HEK293T Protein Complementation Assay for Nurr1/retinoid X receptor (RXR) (AID 2283386; active = hit-call score of the fitted dose curve at least 0.9, where 1 is the maximum). Put shortly:
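Steps: fragment-tagged Nurr1 and RXRα expressed in HEK293T; compounds added; after 24 h, complemented reporter quantified by fluorescence intensity; signal increase over DMSO fitted as the single endpoint.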

Assay [6] has as its target Peroxisome proliferator-activated receptor gamma (Homo sapiens) (UniProt P37231). Briefly: OT_PPARg_PPARgSRC1_0480: Odyssey Thera (OT) 8-hour Protein-Complementation Assay for Peroxisome Proliferator-activated Receptor Gamma / SRC-1 Co-activator (AID 2283387; active = hit-call score of the fitted dose curve at least 0.9, where 1 is the maximum;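 also: nuclear to cytoplasmic split Venus YFP fluorescence ratio reporting PPARg SRC-1 interaction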). An outline of the steps: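 Read-out: 488 nm N/C fluorescence ratio from complemented Venus YFP fragments, ≥350 cells per image, gain-of-signal fitted against DMSO baseline. Fusions of PPARg/SRC-1 with IFP1/IFP2 expressed transiently in HEK293T; compounds applied 8 h.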

The target is the same in assay [7]. Kind of assay: OT_PPARg_PPARgSRC1_1440: Odyssey Thera (OT) 24-hour Protein-Complementation Assay for Peroxisome Proliferator-activated Receptor Gamma/ SRC-1 Co-activator (AID 2283388; active = hit-call score of the fitted dose curve at least 0.9, where 1 is the maximum;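 also: nuclear to cytoplasmic ratio of reconstituted Venus YFP fluorescence in fixed imaged cells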). Put shortly:
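Cells carrying the PPARg/SRC-1 fragment-complementation reporter receive compound for 24 hours, are fixed and counterstained with Draq5, then imaged. Increased nuclear relative to cytoplasmic YFP fluorescence above DMSO baseline indicates binding activity.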

Assay [8] can be described thus: ATG_XTT_Cytotoxicity: Cytotoxicity Assessment in the Attagene TRANS-FACTORIAL HepG2 Assay (AID 2283584; active = hit-call score of the fitted dose curve at least 0.9, where 1 is the maximum;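 as to AC50: XTT signal for cell number as viability in transfected HepG2 cells; cells exposed to compound for 24 h before reading; active means loss of viability signal versus DMSO baseline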). Put shortly:
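24 h chemical exposure of reporter-transfected HepG2; XTT signal loss vs DMSO indicates cytotoxicity.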

Assay [9] is described as follows: CEETOX_H295R_11DCORT: CeeTox H295R High-throughput Steroidogenesis Assay for 11-Deoxycortisol (11DCORT) (AID 2283432).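 As to AC50: human adrenal H295R cells prestimulated with 10 µM forskolin for 48 h; 11-deoxycortisol secreted into the medium measured by LC-MS/MS.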 The settings on record: actives raise or lower the signal. Put shortly: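 H295R cells; 10 uM forskolin prestim 48 h; compound in 0.1% DMSO 48 h; media extracted with MTBE; 11-deoxycortisol by LC-MS/MS, 7-point standard curve; gain/loss vs DMSO baseline; viability by MTT in same wells.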

The nature of assay [10]: CEETOX_H295R_OHPREG: CeeTox H295R High-throughput Steroidogenesis Assay for OH-Pregnenolone (OHPREG) (AID 2283434). The settings on record: actives raise or lower the signal. An outline of the steps:
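H295R, 10 uM forskolin pre-stim 48 h; test chemical 48 h, 0.1% DMSO final. MTBE extraction, reverse-phase C18 HPLC-ESI+ MS/MS of medium. Gain/loss vs DMSO; viability by MTT in same wells.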

Assay [11] in a line: CEETOX_H295R_OHPROG: CeeTox H295R High-throughput Steroidogenesis Assay for OH-Progesterone (OHPROG) (AID 2283435).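 As to AC50: human adrenal H295R cells primed 48 h with 10 µM forskolin; 17alpha-hydroxyprogesterone secreted into medium measured by HPLC-MS/MS.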 The settings on record: actives raise or lower the signal. Put shortly: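 Steps: seed H295R cells and adhere overnight; stimulate with 10 uM forskolin for 48 h; replace with chemical-containing medium (0.1% DMSO) for 48 h; extract medium with MTBE; quantify 17alpha-hydroxyprogesterone by reverse-phase C18 HPLC-MS/MS against a 7-point curve.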

A short description of assay [12]: CEETOX_H295R_CORTIC: CeeTox H295R High-throughput Steroidogenesis Assay for Corticosterone (CORTIC) (AID 2283437).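 Also: corticosterone secreted into medium quantified by mass spectrometry.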 Conditions: actives raise or lower the signal. Put shortly:
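48 h forskolin (10 uM) prestim, then 48 h chemical exposure, final DMSO 0.1%. Readout: corticosterone in medium by LC-MS/MS after MTBE extraction. Gain/loss fit vs DMSO; MTT viability in same wells.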

A short description of assay [13]: CEETOX_H295R_CORTISOL: CeeTox H295R High-throughput Steroidogenesis Assay for Cortisol (AID 2283438). Conditions: actives raise or lower the signal. An outline of the steps: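 Cortisol synthesis by H295R cells is measured 48 h after chemical dosing, following a 48 h stimulation with 10 uM forskolin. Hormone is extracted and quantified by HPLC-MS/MS, and activity is fitted bidirectionally against the DMSO control.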

Assay [14] can be described thus: CEETOX_H295R_DOC: CeeTox H295R High-throughput Steroidogenesis Assay for DOC (AID 2283439). The settings on record: actives raise or lower the signal. Put shortly:
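Steps: seed H295R, adhere overnight; 10 uM forskolin 48 h; replace with chemical medium (0.1% DMSO) 48 h; collect medium, MTBE extraction, HPLC-MS/MS for DOC. Viability then checked by MTT; cytotoxic chemicals diluted until viability ≥70%.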

A short description of assay [15]: CEETOX_H295R_ESTRADIOL: CeeTox H295R High-throughput Steroidogenesis Assay for Estradiol (AID 2283440).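 Also: estradiol secreted into medium quantified by LC-MS/MS after dansyl derivatisation.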 Conditions: actives raise or lower the signal. Put shortly: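 Readout is estradiol in conditioned medium, quantified by reverse-phase HPLC-MS/MS against a 7-point standard curve. Cells: H295R, forskolin-stimulated, then dosed 48 h in 0.1% DMSO; activity fitted in both directions relative to DMSO.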

Assay [16] is described as follows: CEETOX_H295R_ESTRONE: CeeTox H295R High-throughput Steroidogenesis Assay for Estrone (AID 2283441). Conditions: actives raise or lower the signal. An outline of the steps:
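Estrone secreted into medium quantified by LC-MS/MS after dansyl chloride derivatization, following 48 h chemical exposure (0.1% DMSO final) of forskolin-prestimulated (10 uM, 48 h) H295R cells; gain or loss fitted against DMSO; MTT viability in same wells.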

Assay [17] can be described thus: CEETOX_H295R_PROG: CeeTox H295R High-throughput Steroidogenesis Assay for Progesterone (PROG) (AID 2283442).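 As to AC50: human H295R adrenal cells primed with 10 µM forskolin before dosing.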 Conditions: actives raise or lower the signal. Put shortly: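 Measured analyte is progesterone secreted by H295R cells at 48 h of chemical treatment, following 10 uM forskolin priming. Quantitation used HPLC-MS/MS against a 7-point standard curve; cytotoxicity was checked by MTT absorbance.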

Assay [18] has as its target Agonist Androgen Response Element (ARE), AR (gene 367) (UniProt P10275). Briefly: OT_AR_ARELUC_AG_1440: Odyssey Thera (OT) 24-hour CHO-K1 Luciferase Assay for Agonist Androgen Response Element (ARE) (AID 2283379; active = hit-call score of the fitted dose curve at least 0.9, where 1 is the maximum). Put shortly: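 Gain-of-signal reporter endpoint: cells (CHO-K1, hamster) are treated 24 h, luciferin/ATP reagent added, and luminescence compared with DMSO baseline.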

The nature of assay [19]: CEETOX_H295R_ANDR: CeeTox H295R High-throughput Steroidogenesis Assay for Androstenedione (ANDR) (AID 2283436).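 Also: human H295R adrenal cells exposed for 48 h with androstenedione measured in medium.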 The settings on record: actives raise or lower the signal. Put shortly: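 48 h chemical exposure, H295R cells, DMEM/F12 + ITS+ and Nu-Serum. Medium androstenedione: MTBE extraction, C18 reverse-phase HPLC, ESI+ MS/MS. Fit bidirectional vs DMSO; MTT viability in same wells.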

Assay [20] in a line: CEETOX_H295R_TESTO: CeeTox H295R High-throughput Steroidogenesis Assay for Testosterone (TESTO) (AID 2283457). Conditions: actives raise or lower the signal. Put shortly:
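Steroidogenesis in H295R cells following OECD 456 with minor changes; 48 h exposure. Medium testosterone by HPLC-MS/MS, DMSO as baseline, with MTT viability run in parallel.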

Peroxisome proliferator-activated receptor gamma (Homo sapiens), sequence (P37231 whole entry, looked up, the tested form may be a part): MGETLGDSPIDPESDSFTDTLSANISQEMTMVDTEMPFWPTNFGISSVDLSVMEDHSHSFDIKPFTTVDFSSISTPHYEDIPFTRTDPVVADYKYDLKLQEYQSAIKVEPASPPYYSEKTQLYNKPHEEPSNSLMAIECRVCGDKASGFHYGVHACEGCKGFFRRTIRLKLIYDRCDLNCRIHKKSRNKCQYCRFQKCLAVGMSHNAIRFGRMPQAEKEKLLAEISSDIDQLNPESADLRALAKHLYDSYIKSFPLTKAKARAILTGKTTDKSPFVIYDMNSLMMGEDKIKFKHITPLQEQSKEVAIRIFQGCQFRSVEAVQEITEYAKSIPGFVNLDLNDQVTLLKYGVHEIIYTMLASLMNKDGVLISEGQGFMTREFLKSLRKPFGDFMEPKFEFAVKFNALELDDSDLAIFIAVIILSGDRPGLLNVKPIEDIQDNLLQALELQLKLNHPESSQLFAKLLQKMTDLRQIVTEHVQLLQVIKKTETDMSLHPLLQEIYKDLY
Estrogen receptor (Homo sapiens), sequence (P03372 whole entry, looked up): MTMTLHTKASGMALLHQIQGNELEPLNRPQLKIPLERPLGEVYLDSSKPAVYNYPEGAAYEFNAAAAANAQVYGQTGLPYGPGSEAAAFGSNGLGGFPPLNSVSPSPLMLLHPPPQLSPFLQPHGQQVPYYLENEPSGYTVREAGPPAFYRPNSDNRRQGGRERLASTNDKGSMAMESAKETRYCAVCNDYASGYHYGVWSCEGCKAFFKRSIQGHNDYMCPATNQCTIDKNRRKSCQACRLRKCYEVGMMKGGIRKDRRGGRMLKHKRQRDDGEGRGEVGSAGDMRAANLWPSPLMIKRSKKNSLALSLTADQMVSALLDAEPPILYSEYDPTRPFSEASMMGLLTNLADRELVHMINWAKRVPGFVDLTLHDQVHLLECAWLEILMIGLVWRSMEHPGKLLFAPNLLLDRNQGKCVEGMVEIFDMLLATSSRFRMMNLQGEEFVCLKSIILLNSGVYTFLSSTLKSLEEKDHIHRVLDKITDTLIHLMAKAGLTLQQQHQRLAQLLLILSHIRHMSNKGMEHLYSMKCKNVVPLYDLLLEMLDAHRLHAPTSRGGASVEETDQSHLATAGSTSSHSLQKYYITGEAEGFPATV
Estrogen receptor beta (Homo sapiens), sequence (Q92731 whole entry, looked up, the tested form may be a part): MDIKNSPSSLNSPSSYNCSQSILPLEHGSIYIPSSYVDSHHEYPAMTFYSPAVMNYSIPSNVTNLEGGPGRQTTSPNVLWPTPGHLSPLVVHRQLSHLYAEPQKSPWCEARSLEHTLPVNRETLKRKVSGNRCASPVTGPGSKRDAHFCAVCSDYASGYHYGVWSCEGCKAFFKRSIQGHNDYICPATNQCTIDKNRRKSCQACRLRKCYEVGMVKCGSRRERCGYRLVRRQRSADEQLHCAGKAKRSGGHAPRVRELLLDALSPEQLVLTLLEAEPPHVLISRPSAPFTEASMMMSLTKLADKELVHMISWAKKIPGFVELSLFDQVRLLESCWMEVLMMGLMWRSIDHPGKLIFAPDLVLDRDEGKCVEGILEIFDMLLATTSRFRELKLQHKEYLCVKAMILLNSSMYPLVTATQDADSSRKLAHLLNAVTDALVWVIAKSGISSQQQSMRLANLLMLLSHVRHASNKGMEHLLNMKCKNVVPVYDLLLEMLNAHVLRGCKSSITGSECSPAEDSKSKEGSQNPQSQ
Agonist Androgen Response Element (ARE), AR (gene 367), sequence (P10275 whole entry, looked up): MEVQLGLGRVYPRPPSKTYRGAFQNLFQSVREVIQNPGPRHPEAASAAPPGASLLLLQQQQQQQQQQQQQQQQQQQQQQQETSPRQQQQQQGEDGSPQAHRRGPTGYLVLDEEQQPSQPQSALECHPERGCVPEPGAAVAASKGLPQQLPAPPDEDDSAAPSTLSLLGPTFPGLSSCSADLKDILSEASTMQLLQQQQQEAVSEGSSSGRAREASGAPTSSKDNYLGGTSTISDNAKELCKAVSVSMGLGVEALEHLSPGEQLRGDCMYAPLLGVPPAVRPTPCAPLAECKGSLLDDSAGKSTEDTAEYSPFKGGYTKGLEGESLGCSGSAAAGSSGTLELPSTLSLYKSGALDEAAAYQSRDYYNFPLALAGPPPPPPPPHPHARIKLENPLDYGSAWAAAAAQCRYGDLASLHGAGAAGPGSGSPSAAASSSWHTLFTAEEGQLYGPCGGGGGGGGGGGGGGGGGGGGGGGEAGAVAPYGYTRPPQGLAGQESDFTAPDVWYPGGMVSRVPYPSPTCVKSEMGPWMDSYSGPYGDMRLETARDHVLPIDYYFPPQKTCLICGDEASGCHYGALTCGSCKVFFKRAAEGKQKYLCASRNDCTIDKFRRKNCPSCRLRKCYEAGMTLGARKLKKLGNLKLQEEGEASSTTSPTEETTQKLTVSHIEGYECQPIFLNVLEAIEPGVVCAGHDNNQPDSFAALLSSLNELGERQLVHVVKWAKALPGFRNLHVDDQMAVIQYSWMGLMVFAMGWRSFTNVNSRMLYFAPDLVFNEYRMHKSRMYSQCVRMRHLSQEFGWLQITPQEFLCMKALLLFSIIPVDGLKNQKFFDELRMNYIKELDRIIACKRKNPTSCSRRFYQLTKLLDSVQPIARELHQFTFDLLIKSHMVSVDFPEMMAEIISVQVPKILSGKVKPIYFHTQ

`Cn1c([N+](=O)[O-])cnc1COC(N)=O`: the result in [1], in [2], in assay [3], in assay [4], in assay [5] and in assay [6] was inactive. The call in assay [7] and in assay [8] was inactive.
With `CCCCC(CC)CCC(CC(C)C)OS(=O)(=O)O` (stereo not given), the outcome in [1], in [2], in [3], in assay [4], in [5] and in assay [6] was inactive. Also, the outcome in assay [7] and in assay [8] was inactive.
As for `CCCCCCCCCCCCCOP(=O)(O)O`, the compound was called inactive in assay [1], in [2], in assay [3], in [4], in assay [5] and in assay [6]. For the same compound, the call in [7], in assay [9], in assay [10], in assay [11], in [12] and in [13] was inactive. In addition, the result in assay [14], in assay [15], in assay [16], in [17] and in assay [8] was inactive.
With `Cc1ccc(C(C)c2ccc(C)c(C)c2)cc1C`, the call in [1], in [2], in assay [3], in assay [7], in assay [9] and in assay [12] was inactive. Moreover, the compound was classed as inactive in assay [13], in [14], in assay [15], in assay [16] and in assay [8]. Besides, the AC50 in [4] was 83.5 µM (active); in assay [5] it was 76.4 µM (active); in assay [10] it was 42.5 µM (active); in [11], 31.9 µM (active); in assay [17], 40.9 µM (active).
`CNC(=S)NN`: the compound was classed as inactive in assay [1], in assay [2], in [3], in assay [5], in assay [6] and in assay [7]. The outcome in assay [8] was inactive. The AC50 in [4] was 50 µM (active).
`CCOC(=O)Cc1cccc2ccccc12`: the result in assay [1], in assay [2], in assay [3], in [4], in assay [5] and in assay [6] was inactive. Moreover, the call in assay [7], in assay [12], in assay [13], in assay [15] and in [16] was inactive. For the same compound, the AC50 in assay [9] is 34.3 µM (active); in assay [10], 61.3 µM (active); in assay [11], 40.1 µM (active); in [14] it was 30.8 µM (active); in assay [17], 24.9 µM (active).
Regarding `Oc1ccc(Cl)cc1Cc1cc(Cl)ccc1O`, the call in assay [18], in [2], in assay [3], in [6], in assay [7] and in assay [10] was inactive. Also, the outcome in assay [11], in assay [19], in [12], in assay [13], in assay [14] and in [15] was inactive. Moreover, the outcome in assay [16], in assay [17] and in assay [20] was inactive. The AC50 is 11.9 µM (active) in [1]; 11.7 µM (active) in [4]; 11.2 µM (active) in assay [5]; 6.93 µM (active) in assay [9]; 27 µM (active) in [8].
For `CCCCC/C=C\CCC=O`, the AC50 in assay [18] was 1.31 µM (active). The compound was classed as inactive in [2], in assay [3], in assay [4], in assay [5], in [6] and in assay [7]. Also, the outcome in assay [9], in [10], in [11], in assay [19], in assay [12] and in assay [13] was inactive. In addition, the compound was called inactive in [14], in assay [17], in [20] and in [8].
